OPRM1-OPRD1 ag: agonists of OPRM1-OPRD1 heterodimerization, primary screen, cell-based, luminescence; 340,000 tested, 0.3% active; Mu-type opioid receptor (Homo sapiens) + Delta-type opioid receptor (Homo sapiens), …; AID 504326, 2011; cells; activation, % at 9.3 µM; in the data active means activation above about 18%;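 further: 0% = vehicle-treated cells and 100% = reference agonist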
HTR5A inv ctr: HTR5A inverse agonists in luminescence cell assay, primary screen, counter-screen for OPRM1-OPRD1 heterodimer inverse agonist project, full-deck HTS | 5-hydroxytryptamine receptor 5A (Homo sapiens), P47898 | HTR5A cell line, inverse agonism | inhibition, % at 9.3 µM | 340,000 tested, 0.083% active | AID 504634, 2011; in the data active means inhibition mostly above about 23%, no sharp cut-off; inactive means mostly below about 18%;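 further: 0% = cells with DMSO and 100% = no-cell wells with DMSO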
Target sequence (P47898 whole entry, looked up): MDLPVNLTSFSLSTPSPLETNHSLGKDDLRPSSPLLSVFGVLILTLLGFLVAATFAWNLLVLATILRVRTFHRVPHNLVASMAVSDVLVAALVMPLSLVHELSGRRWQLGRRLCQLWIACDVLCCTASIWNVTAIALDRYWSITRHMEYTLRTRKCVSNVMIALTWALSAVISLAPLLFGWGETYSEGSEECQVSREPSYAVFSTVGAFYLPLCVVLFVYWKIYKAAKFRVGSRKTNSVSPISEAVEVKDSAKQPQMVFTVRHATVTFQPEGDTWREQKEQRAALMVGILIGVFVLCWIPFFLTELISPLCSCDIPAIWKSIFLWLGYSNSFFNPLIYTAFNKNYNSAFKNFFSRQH
HTR5A ag ctr: HTR5A agonists in luminescence cell assay, primary screen, counter-screen for OPRM1-OPRD1 heterodimer agonist project, full-deck HTS; 5-hydroxytryptamine receptor 5A (Homo sapiens), P47898; cell-based; activation, % at 9.3 µM; 340,000 tested, 0.61% active; AID 504692, 2011; in the data active means activation mostly above about 9.5%, no sharp cut-off; inactive means mostly below about 7.6%;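 further: 0% = cells with vehicle only and 100% = reference agonist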
OPRM1-OPRD1 inv: inverse agonists of MOR-DOR heterodimerization, primary screen, cell-based, luminescence | cell-based MOR-DOR heterodimer luminescence, inverse agonism | inhibition, % at 9.3 µM | 340,000 tested, 0.21% active | AID 504357, 2011 | Mu-type opioid receptor (Homo sapiens) + Delta-type opioid receptor (Homo sapiens), …; in the data active means inhibition above about 22%, passing the limit was not always enough;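 further: 0% = cells with DMSO and 100% = wells without cells with DMSO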
Starred values were filed as active, the others as inactive. A selection: hits, their analogues and other compounds. The true share with any hit is near 1.1%.

SMILES	OPRM1-OPRD1 ag	HTR5A inv ctr	HTR5A ag ctr	OPRM1-OPRD1 inv
COc1ccc(CNC(=O)Cn2c(=O)n(CC(=O)N3CCCCC3)c(=O)c3sccc32)cc1	-3.7	6.8	1.6	19.2
CCCCOC(=O)Nc1ccc(N2CCCCC2)cc1	2.0	5.8	9.6*	-10.1
CN(C)C(CNC(=O)c1ccc(S(=O)(=O)Nc2ccccc2F)cc1)c1ccccc1 (stereo unspecified)	-2.7	15.5	-1.5	14.0
CS(=O)(=O)N1CCN(c2ccc(NC(=O)c3ccc(-c4ccc(Cl)cc4)o3)cc2)CC1	9.6	-39.2	11.8*	-54.9
COc1cccc(C(C(=O)NC2CCCC2)N(C(=O)c2ccco2)c2ccc(C(C)=O)cc2)c1OC (stereo unspecified)	-1.3	3.8	-3.7	8.3
Cc1ccccc1N1CCN(C2CCCN(C(=O)CCC3(C)CC3)C2)CC1 (stereo unspecified)	-4.0	-15.4	10.4*	21.9
COc1cc([N+](=O)[O-])ccc1NC(=O)CN1C(=O)NC2(CCCCC2C)C1=O (stereo unspecified)	-1.1	-63.2	1.2	6.1
O=C(Oc1cccc(C(=S)N2CCOCC2)c1)c1ccc([N+](=O)[O-])cc1[N+](=O)[O-]	10.0	-25.0	9.4*	-75.0
COCc1cc(=O)[nH]c(Cc2c(Cl)cccc2Cl)n1	-3.4	-16.3	4.4	15.2
Cc1nc(NC(=O)c2ccc(Br)o2)ccc1Br	1.9	-27.4	10.7	-7.8
O=C(COc1ccc2oc(-c3ccccc3)cc(=O)c2c1)Nc1ccccc1	-0.4	-17.5	12.2*	2.8
CCOC(=O)CNC(=O)CSc1nc(Cc2cccs2)nc2ccccc12	1.4	-9.2	3.5	-9.1
O=C(CNc1ccccc1)N/N=C/c1c[nH]c2ccccc12	-1.1	-30.4	12.7*	5.2
CC1CC(=O)c2c(cc3c(-c4c(O)cc(O)c5c(O)c6c(cc45)OC(C)CC6=O)c(O)cc(O)c3c2O)O1 (stereo unspecified)	81.7*	12.6	16.8*	-412.3
COc1ccc(NC(=O)C2CCCNC2)cc1OCC(C)C (stereo unspecified)	-1.5	-5.5	5.8	8.7
O=C(NC1CC1)c1cccc(NC(=O)c2cn3ccccc3n2)c1	-5.1	-9.2	13.0*	20.1
COc1ccc(N2C(=NC(=O)CCC3CCCC3)SC3CS(=O)(=O)CC32)cc1 (stereo unspecified)	-0.8	-11.6	3.1	3.9
O=C(CCC(=O)OCc1ccc([N+](=O)[O-])cc1)Nc1ccccc1Cl	-3.9	13.9	-5.8	19.1
CCCN(CC(=O)Nc1ccccc1C)C(=O)c1ccc(C(=O)c2ccccc2)cc1	1.8	-20.5	6.8	-11.6
COC(=O)/C(N=Nc1cccc(C(F)(F)F)c1)=C(\C)O	1.8	-19.9	0.2	-9.9
O=C(NC(C(=O)O)c1ccccc1)c1ccc(S(=O)(=O)N2CCOCC2)cc1 (stereo unspecified)	-1.3	-39.0	12.0*	7.0
O=C(N/C(=C/c1ccccc1Cl)C(=O)N1CCCC1)c1ccccc1	0.2	3.4	13.5*	-0.9
Cc1ccc(S(=O)(=O)N2CCC(C(=O)OCC(=O)NC3(C#N)CCCCC3)CC2)cc1C	-0.5	3.3	-0.1	3.2
O=C(CCCC(=O)c1ccc(O)cc1)c1ccc(O)cc1	-1.1	4.4	3.1	6.6
Cc1ccc(-n2c(CCc3ccccc3)n[nH]c2=S)cc1C	0.2	8.1	-2.2	-1.1
SMILES	OPRM1-OPRD1 ag	HTR5A inv ctr	HTR5A ag ctr	OPRM1-OPRD1 inv
COCCN1Cc2cccc(C(=O)NCc3ccccc3OC)c2C1=O	-1.5	-19.6	5.5	7.9
CS(=O)(=O)NCCSc1cc(C(F)(F)F)nc2ccccc12	-4.1	2.0	11.8*	21.2
CCOCc1nnc(NC(=O)c2cc(OC)c(OC)cc2[N+](=O)[O-])s1	0.7	3.3	12.1*	-3.4
COc1c(Cl)cc(Cl)cc1/C=N/NC(=O)c1nnn(-c2nonc2N)c1CN1CCC(C)CC1	2.3	-19.0	11.0*	-12.5
Cc1ccnc(NC(=O)c2cccc(S(=O)(=O)N3CCN(c4ccc(F)cc4)CC3)c2)c1	-3.5	-5.8	2.4	17.9
CC(C)c1ccc(OCC(=O)NNC(=S)NC(=O)c2cccs2)c(Br)c1	-3.1	1.4	11.8*	16.4
CCOC(=O)[C@H]1[C@H]2COc3ccc(Br)cc3[C@@H]2N2C(=O)[C@H](C)NC(=O)[C@@]12C	-3.2	-22.2	3.0	17.4
COCCSc1ccccc1C(=O)Nc1ccccc1C#N	-2.0	10.5	-3.8	11.3
O=C(CN1C(=O)/C(=C/c2ccc(Cl)cc2)SC1=S)NC1C=CS(=O)(=O)C1 (stereo unspecified)	-2.1	-11.7	-4.4	10.6
CCN1CCN(c2ccc(NC(=O)c3ccc4c(c3)[nH]c(=O)n4Cc3ccc(F)cc3)cc2)CC1	0.6	9.7	12.0*	-3.7
COc1ccc(C(CNC(=O)c2cccc(S(=O)(=O)Nc3ccc(F)cc3)c2)N(C)C)cc1 (stereo unspecified)	3.9	10.4	-4.3	-20.2
Cn1c(N)c(C(=O)COC(=O)C2(c3ccc(F)cc3)CCCC2)c(=O)n(C)c1=O	1.4	17.8	8.4*	-8.0
CCc1cc2c(C)ccc(C)c2nc1SCC(=O)Nc1cc(C)on1	-1.3	13.7	-0.2	8.3
Cc1ccc(-n2c(=O)c3ccc(C(=O)NCc4ccco4)cc3n(Cc3ccccc3C#N)c2=O)cc1	-6.7	37.5*	-10.2	34.6*
Cc1cccc(OCCN2C(=O)c3ccccc3C2=O)c1	2.9	-21.6	2.0	-16.0
O[C@@H](c1cc(C(F)(F)F)nc2c(C(F)(F)F)cccc12)[C@H]1CCCCN1	20.6*	17.7	15.4	-114.0
CCc1ccc(CNC(=O)C2CCC(=O)N(CCc3ccc(Cl)cc3)C2)nc1 (stereo unspecified)	-2.5	10.9	3.1	13.5
CCCC1(C(=O)O)NC(c2cccc(OC)c2O)C2C(=O)N(c3ccccc3)C(=O)C21 (stereo unspecified)	-1.2	-1.9	0.6	6.2
C/C(=N\N)c1c(-c2ccccc2)c2cc(C)ccc2[nH]c1=O	0.0	-14.5	1.4	-0.1
O=C(O/N=C1/CCSc2ccccc21)c1ccc(F)cc1	6.0	-50.1	10.3*	-34.5
Cc1sc(NC(=O)CCS(=O)(=O)c2ccccc2)c(C#N)c1C	-0.8	-3.8	0.2	5.1
O=C(/C=C/c1cccnc1)c1ccc(F)c(F)c1	-1.7	-4.0	1.4	9.0
COC(=O)c1cc(CSc2nnc(NC3CCCCC3)s2)oc1C	5.7	-34.4	11.3*	-31.7
O=C(COc1ccc2ccc(=O)oc2c1)OCc1ccccc1	0.0	-21.6	12.4*	0.1
CCCC(=O)OCCNc1cc(Sc2nccn2C)c2nonc2c1[N+](=O)[O-]	-7.3	-18.3	-7.8	40.2*
O=C(NNC(=S)Nc1ccccc1)Nc1ccccc1	-6.0	23.4*	-8.2	34.6*
CCOC(=O)c1sc(N(Cc2ccccc2)C(=O)COC(=O)c2ccc(O)cc2)nc1C	14.0	-39.7	11.4*	-73.8
COc1cccc(/C=C(/C(=O)OCC(=O)NCC2CCCO2)c2ccccc2)c1 (stereo unspecified)	4.4	-27.3	11.0*	-29.0
Cc1cc(NC(=O)CN2CCN(S(=O)(=O)c3ccc4ccccc4c3)CC2)no1	5.0	-36.4	10.2*	-28.2
OC12CC3C[C@H](C1)C(N1CCOCC1)[C@@H](C3)C2 (stereo partly specified)	-1.0	-34.6	10.2*	5.0

Compound activity (PubChem)
